Counter-ions that a name gives are not always drawn.
These molecules were tested on LOC_OS03G12390-cb001 (assay: thermal shift delta Tm vs DMSO control; higher = stronger stabilization (binding)). Conditions: 12.5 µM; protein concentration 2 µM.
How it was run: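 Purified, E. coli-expressed rice kinase domain constructs were tested by differential scanning fluorimetry in 96-well plates: 19.5 μl of 2 μM kinase in 100 mM potassium phosphate pH 7.5, 150 mM NaCl, 10% glycerol, 5 × SYPRO Orange, plus compound in DMSO. Fluorescence was read from 25°C to 95°C at 0.05°C/s. Melting temperatures came from Boltzmann fits, and the shift is the triplicate mean relative to protein with DMSO alone.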

| SMILES | thermal shift delta Tm [°C] |
| --- | --- |
| COc1cc(Nc2ncc(F)c(Nc3ccc4c(n3)NC(=O)C(C)(C)O4)n2)cc(OC)c1OC | 9.67 |
| Cc1ccc(-n2nc(C(C)(C)C)cc2NC(=O)Nc2ccc(OCCN3CCOCC3)c3ccccc23)cc1 [Doramapimod (BIRB 796)] | -0.03 |
| CC#CC(=O)N1CC[C@@H](n2c(=O)n(-c3ccc(Oc4ccccc4)cc3)c3c(N)ncnc32)C1 [ONO-4059 (GS-4059) hydrochloride] | -0.67 |
| O=C(NC[C@H](O)CO)c1ccncc1Nc1ccc(I)cc1F | -0.04 |
| CO[C@H]1C[C@@H]2CC[C@@H](C)[C@@](O)(O2)C(=O)C(=O)N2CCCC[C@H]2C(=O)O[C@H]([C@H](C)C[C@@H]2CC[C@@H](O)[C@H](OC)C2)CC(=O)[C@H](C)/C=C(\C)[C@@H](O)[C@@H](OC)C(=O)[C@H](C)C[C@H](C)/C=C/C=C/C=C/1C [Rapamycin (Sirolimus)] | 0.3 |
| COc1c(C)c(C(=O)c2ccc(N)c(C(=O)O)c2)n2ccccc12 | -0.07 |
| CC(C)CC(=O)Nc1n[nH]c2c1CN(C(=O)C1CCN(C)CC1)C2(C)C | 0.64 |
| COc1cc2ncnc(Nc3ccc(O)c(Br)c3)c2cc1OC | 4.5 |
| CCN(CC)CCCC(C)Nc1nc(C)cc(Nc2ccc3nc(C)cc(N)c3c2)n1 (configuration not stated) | -0.21 |
| Cc1cc(NC(=O)c2cccc(NC(=O)/C=C/CN(C)C)c2)ccc1Nc1nccc(-c2cccnc2)n1 | 2.05 |
| COc1cc2ncnc(Nc3cccc(Cl)c3F)c2cc1OC(=O)N1CCN(C)C[C@H]1C | 0.01 |
| Cc1ccc(C(=O)Nc2ccc(Oc3cc4cnn(C)c4cc3-c3cn[nH]c3)c(F)c2)c(=O)n1-c1ccc(F)cc1 | 0.61 |
